In this test the test system is RIVA. Briefly: growth inhibition by drug alone (1 - RLU/untreated control) (fraction); higher = stronger inhibition. The note with it: 177Lu-lilotomab satetraxetan 0 ug/ml. As for the experimental part: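 RIVA (RI-1) ABC-DLBCL cells were pretreated or not for 18 h with 0.5 ug/ml 177Lu-lilotomab satetraxetan (600 MBq/mg), washed and seeded (3000 cells/well) on 384-well plates pre-printed with the Selleck Cambridge Cancer Compound library. Viability was read by RealTime-Glo luminescence on days 3-6 after seeding. Effect = 1 - RLU/mean RLU of the 48 untreated no-drug control wells per plate; Bliss score = (M-E)/(1-Fa).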

Structures can show the parent of a compound that is named as a salt.

For the compound `CC(C)(C)c1[nH]cnc1/C=c1\[nH]c(=O)/c(=C/c2ccccc2)[nH]c1=O` [NPI-2358 (Plinabulin)], the “growth inhibition by drug alone” value reads like this: (10 nM, time (day): 3) 0.00478; (10 nM, time (day): 4) -0.0503; (10 nM, time (day): 5) -0.112; (10 nM, time (day): 6) -0.272; (100 nM, time (day): 3) 0.941; (100 nM, time (day): 4) 0.953. For the same compound, the “growth inhibition by drug alone” value runs as follows: (100 nM, time (day): 5) 0.959; (100 nM, time (day): 6) 0.963.
As to `COc1cc2ncnc(Nc3cccc(Br)c3)c2cc1OC`, the “growth inhibition by drug alone” value is, setting by setting: (10 nM, time (day): 3) -0.0227; (10 nM, time (day): 4) 0.0203; (10 nM, time (day): 5) -0.0662; (10 nM, time (day): 6) -0.376; (100 nM, time (day): 3) -0.0939; (100 nM, time (day): 4) -0.0578. The “growth inhibition by drug alone” value is, setting by setting: (100 nM, time (day): 5) -0.0794; (100 nM, time (day): 6) -0.167.
For `CCCC(=O)[O-].[Na+]` [Sodium butyrate], the “growth inhibition by drug alone” value (10 nM, time (day): 3) is -0.23; the “growth inhibition by drug alone” value (10 nM, time (day): 4) was -0.252; the “growth inhibition by drug alone” value (10 nM, time (day): 5) is -0.304; the “growth inhibition by drug alone” value (10 nM, time (day): 6) is -0.546; the “growth inhibition by drug alone” value (100 nM, time (day): 3) was -0.245; the “growth inhibition by drug alone” value (100 nM, time (day): 4) is -0.343. For the same compound, the “growth inhibition by drug alone” value (100 nM, time (day): 5) is -0.3 and the “growth inhibition by drug alone” value (100 nM, time (day): 6) is -0.374.
As to `O=C(NCCCNc1nc(Nc2cccc(NC(=O)N3CCCC3)c2)ncc1I)c1cccs1`, the “growth inhibition by drug alone” value runs as follows: (10 nM, time (day): 3) 0.342; (10 nM, time (day): 4) 0.272; (10 nM, time (day): 5) 0.262; (10 nM, time (day): 6) 0.207; (100 nM, time (day): 3) 0.339; (100 nM, time (day): 4) 0.317. The “growth inhibition by drug alone” value is 0.346 (100 nM, time (day): 5) and 0.36 (100 nM, time (day): 6).
For `COC(=O)C1=C(C)NC(C)=C(C(=O)OCCCN2CCC(c3ccccc3)(c3ccccc3)CC2)[C@H]1c1cccc([N+](=O)[O-])c1` [S-(+)-Niguldipine hydrochloride], the “growth inhibition by drug alone” value (10 nM, time (day): 3) came out at 0.00175; the “growth inhibition by drug alone” value (10 nM, time (day): 4) was -0.0387; the “growth inhibition by drug alone” value (10 nM, time (day): 5) is -0.0555; the “growth inhibition by drug alone” value (10 nM, time (day): 6) was -0.128; the “growth inhibition by drug alone” value (100 nM, time (day): 3) was -0.336; the “growth inhibition by drug alone” value (100 nM, time (day): 4) was -0.283. For the same compound, the “growth inhibition by drug alone” value is, setting by setting: (100 nM, time (day): 5) -0.288; (100 nM, time (day): 6) -0.329.

These data come from the supplement of paper PMC6897291.
